Laboratory results published in PubChem BioAssay (NCATS).
Results filed as inconclusive are left out. A number with no mark means an inactive call. Active and inactive are the calls of the source. Calls follow the shape of the dose curve; as a rule, active = well fitted inhibition curve with a large enough effect; inconclusive = small, poorly fitted or top-dose-only effect; inactive = flat fitted curve, though single readings scatter.
Potency is read from the fitted curve at half-maximal effect.

The molecules below were run on GB4 (assay: qHTS profiling for inhibitors of Plasmodium falciparum proliferation (AID 504749; also: nearly all actives have a fitted effect of over 60% in size;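 as to activity, negative = inhibition: 0% = DMSO vehicle and full inhibition = artemisinin control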)). Settings: P. falciparum in erythrocytes, SYBR Green DNA, 72 h; series mostly up to 28.7 µM; activity, negative = inhibition: at the top concentration.
In short: (§1)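 SYBR Green fluorescence of parasite DNA, read after lysis and overnight dark incubation, measured growth over 72 h in erythrocyte culture at 0.3% parasitemia and 2.5% hematocrit. Data normalised to DMSO and 0.29 uM artemisinin, with plate-drift correction.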
In the case of `COC(=O)C[C@](O)(CCCC(C)(C)O)C(=O)O[C@@H]1C(OC)=C[C@]23CCCN2CCc2cc4c(cc2[C@H]13)OCO4`, the Potency is reported as 30.1 nM (active).
`CC=CC1=C(C(=O)O)N2C(=O)[C@H](NC(=O)[C@H](N)c3ccc(O)cc3)[C@@H]2SC1` was tested, and the “activity, negative = inhibition” value was -2.55%.
`C[C@H]1C[C@@H]2[C@@H]([C@@H](O)C[C@@]3(C)[C@H]2CC[C@]3(O)C(=O)CO)[C@@]2(C)C=CC(=O)C=C12` was tested, and the “activity, negative = inhibition” value was -5.09% [at 12.8 µM].
`O=c1[nH]c(=O)n(C2CCCO2)cc1F` (stereo not given) was tested, and the “activity, negative = inhibition” value was -2.21%.
`Nc1ccn([C@@H]2CS[C@H](CO)O2)c(=O)n1` was tested, and the Potency was “inactive”.
For `CN1c2cc(O)c(N=NC(N)=O)cc2CC1S(=O)(=O)O` (stereo not given), the “activity, negative = inhibition” value was -2.87%.
`CC[C@H]1CN2CCc3cc(OC)c(OC)cc3[C@H]2C[C@@H]1C[C@@H]1NCCc2cc(OC)c(OC)cc21` was tested, and the Potency was 269 nM (active).
`CC(C)(C)NC(=O)[C@H]1CN(Cc2cccnc2)CCN1C[C@@H](O)C[C@@H](Cc1ccccc1)C(=O)N[C@H]1c2ccccc2C[C@H]1O` was tested, and the Potency was 5360 nM (active).
`Nc1ccn([C@@H]2O[C@H](CO)[C@H](O)C2(F)F)c(=O)n1` was tested, and the Potency was 953 nM (active).
In the case of `O=C(O)CO.[NH2-].[NH2-].[Pt+2]`, the “activity, negative = inhibition” value is reported as -11.1%.
With `COC(=O)C1=C(C)NC(C)=C(C(=O)OCCN2CCN(C(c3ccccc3)c3ccccc3)CC2)C1c1cccc([N+](=O)[O-])c1` (stereo not given) the Potency was 2690 nM (active).
With `CCC1=C[C@@H]2CN(C1)Cc1c([nH]c3ccccc13)[C@@](C(=O)OC)(c1cc3c(cc1OC)N(C)[C@@H]1[C@@](O)(C(=O)OC)[C@H](OC(C)=O)[C@]4(CC)C=CCN5CC[C@]31[C@@H]54)C2` the Potency was 2130 nM (active).
`Nc1ccc(S(=O)(=O)Nc2ncccn2)cc1` was tested, and the “activity, negative = inhibition” value was -0.924% [at 12.8 µM].

Each molecule was assayed on HB3 in the same assay as above. Settings: P. falciparum in erythrocytes, SYBR Green DNA, 72 h; series mostly up to 28.7 µM; activity, negative = inhibition: at the top concentration.
In short: as §1
In the case of `COC(=O)C[C@](O)(CCCC(C)(C)O)C(=O)O[C@@H]1C(OC)=C[C@]23CCCN2CCc2cc4c(cc2[C@H]13)OCO4`, the Potency is reported as 28.2 nM (active).
For `CC=CC1=C(C(=O)O)N2C(=O)[C@H](NC(=O)[C@H](N)c3ccc(O)cc3)[C@@H]2SC1`, the “activity, negative = inhibition” value was 7.27%.
For `COc1cc(C(=O)NS(=O)(=O)c2ccccc2C)ccc1Cc1cn(C)c2ccc(NC(=O)OC3CCCC3)cc12`, the “activity, negative = inhibition” value was -17.9%.
In the case of `C[C@H]1C[C@@H]2[C@@H]([C@@H](O)C[C@@]3(C)[C@H]2CC[C@]3(O)C(=O)CO)[C@@]2(C)C=CC(=O)C=C12`, the “activity, negative = inhibition” value is reported as 2.11% [at 12.8 µM].
`O=c1[nH]c(=O)n(C2CCCO2)cc1F` (stereo not given) was tested, and the “activity, negative = inhibition” value was 5.42%.
With `CC1(C)O[C@@H]2C[C@@H]3[C@H]4C[C@@H](F)C5=CC(=O)C=C[C@]5(C)[C@@]4(F)[C@@H](O)C[C@]3(C)[C@]2(C(=O)CO)O1` the “activity, negative = inhibition” value was -10.4%.
In the case of `Nc1ccn([C@@H]2CS[C@H](CO)O2)c(=O)n1`, the Potency is reported as “inactive”.
With `CN1c2cc(O)c(N=NC(N)=O)cc2CC1S(=O)(=O)O` (stereo not given) the “activity, negative = inhibition” value was 3.83%.
`CC[C@H]1CN2CCc3cc(OC)c(OC)cc3[C@H]2C[C@@H]1C[C@@H]1NCCc2cc(OC)c(OC)cc21` was tested, and the Potency was 316 nM (active).
For `Nc1ccn([C@@H]2O[C@H](CO)[C@H](O)C2(F)F)c(=O)n1`, the Potency was 3980 nM (active).
`O=C(O)CO.[NH2-].[NH2-].[Pt+2]` was tested, and the “activity, negative = inhibition” value was 1.03%.
For `COC(=O)C1=C(C)NC(C)=C(C(=O)OCCN2CCN(C(c3ccccc3)c3ccccc3)CC2)C1c1cccc([N+](=O)[O-])c1` (stereo not given), the Potency was 3160 nM (active).
For `COc1c(N2C[C@@H]3CCCN[C@H]3C2)c(F)cc2c(=O)c(C(=O)O)cn(C3CC3)c12`, the “activity, negative = inhibition” value was -10.7%.
In the case of `CCC1=C[C@@H]2CN(C1)Cc1c([nH]c3ccccc13)[C@@](C(=O)OC)(c1cc3c(cc1OC)N(C)[C@@H]1[C@@](O)(C(=O)OC)[C@H](OC(C)=O)[C@]4(CC)C=CCN5CC[C@]31[C@@H]54)C2`, the Potency is reported as 7940 nM (active).
With `Nc1ccc(S(=O)(=O)Nc2ncccn2)cc1` the “activity, negative = inhibition” value was 6.38% [at 12.8 µM].

What follows are molecules tested on ICS in the same assay as above. Settings: P. falciparum in erythrocytes, SYBR Green DNA, 72 h; series mostly up to 28.7 µM; activity, negative = inhibition: at the top concentration.
In short: as §1
In the case of `COC(=O)C[C@](O)(CCCC(C)(C)O)C(=O)O[C@@H]1C(OC)=C[C@]23CCCN2CCc2cc4c(cc2[C@H]13)OCO4`, the Potency is reported as 15.8 nM (active).
With `CC=CC1=C(C(=O)O)N2C(=O)[C@H](NC(=O)[C@H](N)c3ccc(O)cc3)[C@@H]2SC1` the “activity, negative = inhibition” value was -2.31%.
`C[C@H]1C[C@@H]2[C@@H]([C@@H](O)C[C@@]3(C)[C@H]2CC[C@]3(O)C(=O)CO)[C@@]2(C)C=CC(=O)C=C12` was tested, and the “activity, negative = inhibition” value was -20.5% [at 12.8 µM].
In the case of `O=c1[nH]c(=O)n(C2CCCO2)cc1F` (stereo not given), the “activity, negative = inhibition” value is reported as 9.24%.
In the case of `Nc1ccn([C@@H]2CS[C@H](CO)O2)c(=O)n1`, the Potency is reported as “inactive”.
`CN1c2cc(O)c(N=NC(N)=O)cc2CC1S(=O)(=O)O` (stereo not given) was tested, and the “activity, negative = inhibition” value was 9.71%.
For `CC[C@H]1CN2CCc3cc(OC)c(OC)cc3[C@H]2C[C@@H]1C[C@@H]1NCCc2cc(OC)c(OC)cc21`, the Potency was 178 nM (active).
In the case of `Nc1ccn([C@@H]2O[C@H](CO)[C@H](O)C2(F)F)c(=O)n1`, the Potency is reported as 3980 nM (active).
In the case of `COC(=O)C1=C(C)NC(C)=C(C(=O)OCCN2CCN(C(c3ccccc3)c3ccccc3)CC2)C1c1cccc([N+](=O)[O-])c1` (stereo not given), the Potency is reported as 1000 nM (active).
For `COc1c(N2C[C@@H]3CCCN[C@H]3C2)c(F)cc2c(=O)c(C(=O)O)cn(C3CC3)c12`, the “activity, negative = inhibition” value was 1.28%.
`CCC1=C[C@@H]2CN(C1)Cc1c([nH]c3ccccc13)[C@@](C(=O)OC)(c1cc3c(cc1OC)N(C)[C@@H]1[C@@](O)(C(=O)OC)[C@H](OC(C)=O)[C@]4(CC)C=CCN5CC[C@]31[C@@H]54)C2` was tested, and the Potency was 3160 nM (active).
For `Nc1ccc(S(=O)(=O)Nc2ncccn2)cc1`, the “activity, negative = inhibition” value was 16.4% [at 12.8 µM].
